Yeast superoxide – reduction of superoxide in aged yeast, primary screen, HTS. S. cerevisiae aged cells, superoxide DHE fluorescence; stronger effect = lower value. superoxide response (% of plate mean), % at 10 µM. 0.18% of 330,000 active;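 active = superoxide response under a set limit, about three screen SD below normal, cut at about 65% in these data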;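 note: yeast aged for seven days with compound at 30 °C before DHE staining; 100% = average MFI of all compound-treated wells on the plate with controls excluded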
MOR-DOR inv ag – inverse agonists of MOR-DOR heterodimerization, primary screen, cell-based, luminescence | AID 504357, 2011 | 0.21% of 340,000 active | cell-based MOR-DOR heterodimer luminescence, inverse agonism | inhibition, % at 9.3 µM | Mu-type opioid receptor (Homo sapiens) + Delta-type opioid receptor (Homo sapiens), …; in the data active = inhibition above about 22%, passing the limit was not always enough;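 note: 0% = cells with DMSO and 100% = wells without cells with DMSO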
HTR5A ag – HTR5A agonists in luminescence cell assay, primary screen, counter-screen for OPRM1-OPRD1 heterodimer agonist project, full-deck HTS; AID 504692, 2011; activation, % at 9.3 µM; 0.61% of 340,000 active; cell-based; in the data active = activation mostly above about 9.5%, no sharp cut-off; inactive = mostly below about 7.6%;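 note: 0% = cells with vehicle only and 100% = reference agonist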
Target sequence (P47898 whole entry, looked up): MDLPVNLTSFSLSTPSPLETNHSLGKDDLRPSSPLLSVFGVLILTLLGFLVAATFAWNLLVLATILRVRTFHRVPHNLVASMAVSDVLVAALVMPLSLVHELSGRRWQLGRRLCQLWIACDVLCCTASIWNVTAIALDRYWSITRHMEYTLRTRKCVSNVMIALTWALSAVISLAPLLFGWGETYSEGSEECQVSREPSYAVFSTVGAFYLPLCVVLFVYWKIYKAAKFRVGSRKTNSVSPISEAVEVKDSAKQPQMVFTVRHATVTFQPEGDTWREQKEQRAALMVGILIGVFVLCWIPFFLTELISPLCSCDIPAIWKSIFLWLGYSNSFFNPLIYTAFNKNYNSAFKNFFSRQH
HTR5A inv ag – HTR5A inverse agonists in luminescence cell assay, primary screen, counter-screen for OPRM1-OPRD1 heterodimer inverse agonist project, full-deck HTS | 5-hydroxytryptamine receptor 5A (Homo sapiens), P47898 | HTR5A cell line, inverse agonism | inhibition, % at 9.3 µM | 0.083% of 340,000 active; in the data active = inhibition mostly above about 23%, no sharp cut-off; inactive = mostly below about 18%;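 note: 0% = cells with DMSO and 100% = no-cell wells with DMSO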
MOR-DOR ag-1 – agonists of OPRM1-OPRD1 heterodimerization, primary screen, cell-based, luminescence; Mu-type opioid receptor (Homo sapiens) + Delta-type opioid receptor (Homo sapiens), …; cells; activation, % at 9.3 µM; 0.3% of 340,000 active; AID 504326, 2011;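 note: 0% = vehicle-treated cells and 100% = reference agonist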
PvdQ acylase – P. aeruginosa PvdQ acylase inhibitors, primary screen, biochemical, fluorescence, plate reader and imaging, single point. 0.063% of 340,000 active. inhibition, % at 10 µM. PvdQ acylase [Pseudomonas aeruginosa LESB58]. purified PvdQ acylase; in the data active = inhibition above about 30%, passing the limit was not always enough;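 note: 0% = vehicle neutral wells and 100% = reference inhibitor wells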
MOR-DOR ag-2 – OPRM1-OPRD1 heterodimerization promoters, counter-screen for HTR5A agonist project, cell-based, luminescence; shares compounds with HTR5A ag; U2OS counter-screen cells, complementation luminescence, 3 h; activation, % at 9.3 µM; 13% of 800 active
HTR5A ag conf – HTR5A agonists, retest of hits, confirmation, cell-based, luminescence. HTR5A agonist cell assay. 17% of 800 active. activation, % at 9.3 µM. AID 504915, 2011. shares compounds with HTR5A ag; in the data active = activation above about 17%;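 note: 0% = cells with vehicle only and 100% = full reference agonist response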
* marks the source's active call; other numbers are inactive results; / = no result given; ! = not confirmed by another sample. Sampled rows, rich in hits. Any-hit rate of the full collection: about 1.3%. Cut-off read from the data, not from the text of the source, unless noted: active = activation above about 18%; inactive = the rest.

SMILES	Yeast superoxide	MOR-DOR inv ag	HTR5A ag	HTR5A inv ag	MOR-DOR ag-1	PvdQ acylase	MOR-DOR ag-2	HTR5A ag conf
CCc1ccc(C2NC(=S)NC3=C2C(=O)N(c2ccccc2OC)C(c2ccc(CC)cc2)N3)cc1 (stereo unspecified)	99	-28	22*	-17	4	5	8	0
O=c1[nH]cnc(O)c1C(c1ccc2c(c1)OCO2)c1c(O)nc[nH]c1=O	105	8	17*	-3	-2	-5	0	2
COc1ccc(S(=O)(=O)N(C)Cc2ccc3c(c2)OCCO3)cc1	83	5	1	19	-1	-13	/	/
O=C(N/N=C/c1cn(Cc2cccc(F)c2)c2ccccc12)c1cc(O)cc(O)c1	109	-15	17*	-45	4	8	284*	2
COc1ccc(C(=O)CC(SCC(NC(C)=O)C(=O)O)c2ccc(Cl)cc2)cc1OC (stereo unspecified)	96	14	-2	7	-3	-9	/	/
Cc1ccc(Oc2nnc(-c3ccccc3)cc2C#N)cc1	100	-25	18*	-26	6	-12	6	4
C=CCN1CCc2c(cc(O)c(O)c2Cl)C(c2ccccc2)C1 (stereo unspecified)	84	-27	26*	-92	5	-5	1	4
C/C(=N/NS(=O)(=O)c1ccc(C)cc1C)c1c[nH]c2ccccc12	107	0	18*	-67	0	0	3	7
O=C(O)c1cc(-c2ccco2)nc2ccc(Br)cc12	146	-13	18*!	-47	3	-9	42*	4
CN1CCN(C2=Cc3ccccc3Sc3cc(F)c(F)cc32)CC1	73	-24	3	-26	4	-4	/	/
O=C(Nc1ccc(F)c(F)c1)C1CCN(S(=O)(=O)c2cccc3nonc23)CC1	94	-35	17*	-12	6	7	0	0
O=C(NCCc1c[nH]c2ccccc12)C(=O)NCC1OCCCN1S(=O)(=O)c1cccs1 (stereo unspecified)	94	-2	31*	-73	0	-10	1	-6
Cc1ccc2oc(=O)c3cnn(CC(=O)NC4CCCCC4C)c3c2c1 (stereo unspecified)	94	-2	21*	-54	0	2	1	0
O=C(Nc1ncc([N+](=O)[O-])s1)c1ccccc1Br	70	2	2	-33	0	-4	/	/
COc1cccc(NC(=O)Nc2ccc3c(c2)N(C)C(=O)CS3)c1	102	1	5	4	0	-10	/	/
CCc1cccc(OCCn2nc(C(=O)O)c3ccccc3c2=O)c1	109	-16	4	-11	4	15	/	/
O=C(CNc1cccc(C(F)(F)F)c1)Nc1cccc(S(=O)(=O)N2CCCC2)c1	84	-13	19*	-47	3	-3	5	14
CC(C)(C)c1ccc(Oc2ccc(NC(=O)c3ccco3)cn2)cc1	92	-32	16*	16	6	7	28*	-2
CC1CC(C)CN(CC(=O)N2CCCc3c2c(=O)oc2ccc(OCc4ccccc4)cc32)C1 (stereo unspecified)	89	-28	7	-2	5	-10	/	/
CCOC(=O)C(=Cc1c[nH]c2ccc(S(=O)(=O)N(C)C)cc12)C(=O)OCC	91	-20	7	2	4	3	/	/
COc1ccc(CCNC(=O)COc2ccc(N(C)S(=O)(=O)c3ccc(C)cc3)cc2)cc1	99	-1	16*	1	0	7	-1	-4
CCCCCCCCCCCCCCCC[n+]1ccc(/C=N/O)cc1	107	-24	26*	-40	5	-68	16	9
COc1ccccc1CNC(=O)COC(=O)COc1ccccc1F	109	-2	2	-6	0	6	/	/
COc1cccc(C2N(Cc3ccccc3)C(=O)C2(F)F)c1OC (stereo unspecified)	97	-3	16*	-46	1	-8	2	-5
CN1C=CC(=CC=C2C=CC(=O)C=C2)C=C1	93	12	2	-9	-2	-18	/	/
SMILES	Yeast superoxide	MOR-DOR inv ag	HTR5A ag	HTR5A inv ag	MOR-DOR ag-1	PvdQ acylase	MOR-DOR ag-2	HTR5A ag conf
CC(=O)Nc1ccc(S(=O)(=O)NCCc2c[nH]c3ccc(C)cc23)cc1	104	1	27*	-100	0	-22	60*	2
N#Cc1ccc(Cl)cc1NC(=O)COC(=O)c1cccc(S(=O)(=O)N2CCOCC2)c1	97	1	0	-7	0	5	/	/
CNC(=O)C(=O)NCC1OCCCN1S(=O)(=O)c1ccc(F)cc1C (stereo unspecified)	113	17	-2	-17	-3	3	/	/
CCC(=O)c1ccccc1OCC(=O)Nc1c(C)cccc1C	104	0	16*	12	0	4	1	-6
O=C(NCCc1ccc(Cl)cc1)C1CCC(=O)N1Cc1ccc(F)cc1 (stereo unspecified)	99	11	17*	-49	-2	-7	0	0
O=C1c2ccccc2[C@@H]2C[C@H]3O[C@H]3CCN12	100	13	-1	4	-3	0	/	/
C=CCOc1ccc(/C=C/C(=O)OCc2csc(CC(=O)Nc3ccccc3C)n2)cc1	84	-16	20*	-50	4	-6	33*	7
Oc1ccc(CNc2ccc(F)cc2)c2cccnc12	101	-99	23*	-63	16	2	6	4
O=C(N[C@@H](Cc1ccccc1)C(=O)N[C@@H](Cc1ccccc1)C(=O)O)OCc1ccccc1	104	5	13	-38	-1	-12	/	/
COc1ccc(/C=C/C(=O)NC(=S)NNC(=O)Cc2cccs2)cc1OC	123	19	-1	9	-3	8	/	/
O=C(CN1CCc2ccccc21)Nc1ccc2c(c1)OCCCO2	93	0	-2	-6	0	8	/	/
Cc1cc(OCCn2nc(C(=O)O)c3ccccc3c2=O)ccc1C(C)C	/	-21	20*	-55	3	-13	-2	-9
COC(=O)C1=C(C)N(Cc2ccccc2)C(=NCc2cc(OC)c(OC)c(OC)c2)N[C@H]1c1ccc(Br)cc1	103	-13	14*	-12	2	-5	-1	0
COc1cc(/C=N/Nc2nc(C)nc3c2cnn3-c2ccccc2)ccc1O	/	-24	16*	-7	5	-10	2	3

Assay outcomes as filed in PubChem.
